# Data published in the supplement of paper PMC10849652.
# About 8,800 targets were measured; listed, in parts, are those with a hit and a random draw of the rest. About 0.5% of all pairs of compound and target were hits. Values without a mark were called inactive.
# Assays:
# Assay in all cases: log2 fold change, soluble protein after heating vs DMSO (PISA); higher = thermal stabilisation; K562 lysate, 10 uM; active = over 0.2 and 3.5 SD of the protein, either way, in both replicates (recomputed)
# erlotinib = compound: C#Cc1cccc(Nc2ncnc3cc(OCCOC)c(OCCOC)cc23)c1 [erlotinib]
# How it was run: (§1)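 A 30 min treatment with 10 μM compound was applied to crude K562 extract at 1 mg/mL protein in PBS pH 7.4 with 1 mM MgCl2. Heating for 3 min spanned 48°C-58°C, after which aliquots were pooled, adjusted to 0.5% NP-40 at 4°C and spun at 21,000xg for 90 min. TMTpro 16plex LC-MS/MS of the supernatant, with channel sums equalised, gave values recorded as log-two fold change in thermal stability against solvent controls, from duplicates.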
# [1] = compound: C1=CC(=CC=C1C2=NC3=C(N2)C=C(C=C3)C(=O)N)OC4=CC=C(C=C4)Cl
# How it was run: as §1
# [2] = compound: C1=CC=C(C=C1)C2=NC(=C(N2)C3=CC=NC=C3)C4=CC(=C(C=C4)Cl)O
# How it was run: as §1
# IRAK-1-4 Inhibitor I = compound: C1COCCN1CCN2C3=CC=CC=C3N=C2NC(=O)C4=CC(=CC=C4)[N+](=O)[O-] [IRAK-1-4 Inhibitor I]
# How it was run: as §1
# ralimetinib = compound: CC(C)(C)Cn1c(N)nc2ccc(-c3[nH]c(C(C)(C)C)nc3-c3ccc(F)cc3)nc21 [ralimetinib]
# How it was run: as §1
# [3] = compound: CC(C)(O)CC(=O)NCCn1ccc2ncnc(Nc3ccc(Oc4cccc(C(F)(F)F)c4)c(Cl)c3)c21
# How it was run: as §1
# [4] = compound: CC(C)C1=C2N=C(C=C(N2N=C1)NCC3=CC=CC=C3)NCCCCCCN
# How it was run: as §1
# [5] = compound: CC1=C(C(CC(=O)N1)C2=CC=C(C=C2)C(F)(F)F)C(=O)NC3=C(C=C4C(=C3)C=NN4)F
# How it was run: as §1
# [6] = compound: CC1=C(C2=C(C=C1)C(=O)C3=CC=CC=C3N2CCCN)C
# How it was run: as §1
# [7] = compound: CC1=C(C=C(C=C1)NC(=O)C2=CC(=CC=C2)C(C)(C)C#N)NC3=CC4=C(C=C3)N=CN(C4=O)C
# How it was run: as §1
# [8] = compound: CC1=C(C=C(C=C1)NC(=O)C2=CC(=CC=C2)N(C)C)NC(=O)C3=CC=C(C=C3)O
# How it was run: as §1
# [9] = compound: C/C(=N\NC(=O)C1=CC(=CC=C1)S(=O)(=O)N2CCOCC2)/C3=C(C=CC(=C3)Cl)O
# How it was run: as §1
# [10] = compound: C1=CC2=C(C=CC(=C2)/C=C\3/C(=O)NC(=NCC4=CC=CS4)S3)N=C1
# How it was run: as §1
# [11] = compound: C1=CC2=NC=CN=C2C=C1/C=C/3\C(=O)NC(=O)S3
# How it was run: as §1
# [12] = compound: C1=CC=C2C(=C1)C3=NNC4=CC=CC(=C43)C2=O
# How it was run: as §1
# [13] = compound: C1CCN(C1)C(=O)NC2=CC=CC(=C2)NC3=NC=C(C(=N3)NCCC4=CN=CN4)Br
# How it was run: as §1
# [14] = compound: C1CN(CCC1(CC2=CC=C(C=C2)Cl)N)C3=NC=NC4=C3C=CN4
# How it was run: as §1
# ibrutinib = compound: C=CC(=O)N1CCC[C@@H](n2nc(-c3ccc(Oc4ccccc4)cc3)c3c(N)ncnc32)C1 [ibrutinib]
# How it was run: as §1
# [15] = compound: CC(=O)c1cnc2ccc(-c3cc(Cl)c(O)c(Cl)c3)nc2c1N[C@H]1CC[C@H](CN(C)C)CC1
# How it was run: as §1
# [16] = compound: CC1=CC=C(C=C1)SC2=C3C=C(SC3=CN=C2)C(=O)N
# How it was run: as §1
# UniProt Q9Y2D2, sequence (Q9Y2D2 whole entry, looked up): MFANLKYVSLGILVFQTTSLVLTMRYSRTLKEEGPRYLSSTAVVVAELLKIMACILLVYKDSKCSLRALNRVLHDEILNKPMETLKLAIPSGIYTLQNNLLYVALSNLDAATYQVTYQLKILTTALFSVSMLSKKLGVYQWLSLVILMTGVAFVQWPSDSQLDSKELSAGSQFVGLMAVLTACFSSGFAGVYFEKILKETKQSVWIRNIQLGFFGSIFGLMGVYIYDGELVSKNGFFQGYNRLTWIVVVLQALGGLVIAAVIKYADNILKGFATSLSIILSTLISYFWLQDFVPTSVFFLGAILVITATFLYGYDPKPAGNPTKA
# UniProt P12931, sequence (P12931 whole entry, looked up): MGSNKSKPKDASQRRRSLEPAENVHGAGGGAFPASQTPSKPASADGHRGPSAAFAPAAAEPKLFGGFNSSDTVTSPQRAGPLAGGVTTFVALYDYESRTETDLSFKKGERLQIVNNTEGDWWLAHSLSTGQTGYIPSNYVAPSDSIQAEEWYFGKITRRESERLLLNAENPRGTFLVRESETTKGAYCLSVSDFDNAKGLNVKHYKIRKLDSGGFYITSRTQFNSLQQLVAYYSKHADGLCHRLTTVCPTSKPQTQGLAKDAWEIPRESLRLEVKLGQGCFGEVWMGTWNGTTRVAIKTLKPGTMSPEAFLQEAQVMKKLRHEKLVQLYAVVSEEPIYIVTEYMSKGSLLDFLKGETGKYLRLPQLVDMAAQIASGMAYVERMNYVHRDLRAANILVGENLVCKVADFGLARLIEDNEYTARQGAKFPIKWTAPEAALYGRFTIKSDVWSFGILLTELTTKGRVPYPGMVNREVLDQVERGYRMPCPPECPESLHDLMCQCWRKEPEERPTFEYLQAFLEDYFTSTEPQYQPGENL
# UniProt Q8N196, sequence (Q8N196 whole entry, looked up): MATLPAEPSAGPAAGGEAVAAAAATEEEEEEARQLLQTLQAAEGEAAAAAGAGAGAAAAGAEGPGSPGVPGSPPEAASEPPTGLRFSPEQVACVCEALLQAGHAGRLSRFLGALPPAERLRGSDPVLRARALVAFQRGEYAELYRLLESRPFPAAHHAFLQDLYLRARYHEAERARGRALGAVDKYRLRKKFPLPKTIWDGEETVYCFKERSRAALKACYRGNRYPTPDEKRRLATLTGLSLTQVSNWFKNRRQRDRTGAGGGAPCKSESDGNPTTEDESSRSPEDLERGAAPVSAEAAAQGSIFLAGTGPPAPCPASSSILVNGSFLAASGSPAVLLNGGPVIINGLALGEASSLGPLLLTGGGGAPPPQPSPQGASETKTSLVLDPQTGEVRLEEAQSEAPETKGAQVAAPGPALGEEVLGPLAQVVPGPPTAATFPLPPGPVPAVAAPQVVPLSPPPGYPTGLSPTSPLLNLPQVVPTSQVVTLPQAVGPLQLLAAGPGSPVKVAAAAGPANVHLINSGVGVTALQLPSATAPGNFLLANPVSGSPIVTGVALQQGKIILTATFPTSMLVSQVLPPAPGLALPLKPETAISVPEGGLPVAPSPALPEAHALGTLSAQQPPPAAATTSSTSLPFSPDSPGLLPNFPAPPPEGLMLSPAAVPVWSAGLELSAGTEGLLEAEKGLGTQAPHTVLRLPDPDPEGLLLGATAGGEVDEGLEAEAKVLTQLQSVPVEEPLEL
# UniProt O00161, sequence (O00161 whole entry, looked up): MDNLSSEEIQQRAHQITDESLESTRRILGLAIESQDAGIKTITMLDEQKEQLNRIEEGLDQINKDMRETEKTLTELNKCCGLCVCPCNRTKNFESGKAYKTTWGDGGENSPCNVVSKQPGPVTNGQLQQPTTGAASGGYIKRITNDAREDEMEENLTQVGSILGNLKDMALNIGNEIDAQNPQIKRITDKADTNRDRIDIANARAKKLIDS
# UniProt Q96BD0, sequence (Q96BD0 whole entry, looked up): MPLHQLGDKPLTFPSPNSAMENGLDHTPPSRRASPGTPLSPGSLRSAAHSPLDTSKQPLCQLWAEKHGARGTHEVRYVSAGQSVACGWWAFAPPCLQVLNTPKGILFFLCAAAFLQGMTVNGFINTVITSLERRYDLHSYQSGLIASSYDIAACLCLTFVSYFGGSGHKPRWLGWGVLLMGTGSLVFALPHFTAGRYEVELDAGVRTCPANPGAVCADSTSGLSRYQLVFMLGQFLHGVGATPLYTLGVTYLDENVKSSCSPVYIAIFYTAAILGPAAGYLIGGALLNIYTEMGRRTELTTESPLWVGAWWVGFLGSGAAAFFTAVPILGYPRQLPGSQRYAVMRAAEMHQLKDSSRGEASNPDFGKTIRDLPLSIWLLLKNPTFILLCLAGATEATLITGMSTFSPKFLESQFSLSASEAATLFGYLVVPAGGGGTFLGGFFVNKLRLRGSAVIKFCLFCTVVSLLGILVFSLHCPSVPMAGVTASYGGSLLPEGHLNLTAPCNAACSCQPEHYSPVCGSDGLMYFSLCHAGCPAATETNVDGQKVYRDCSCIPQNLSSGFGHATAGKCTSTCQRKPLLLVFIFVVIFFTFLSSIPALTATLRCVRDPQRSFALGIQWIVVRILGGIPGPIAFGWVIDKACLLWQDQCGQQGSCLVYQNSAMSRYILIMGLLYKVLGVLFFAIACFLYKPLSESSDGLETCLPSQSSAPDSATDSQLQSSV
# UniProt Q9Y2H1, sequence (Q9Y2H1 whole entry, looked up): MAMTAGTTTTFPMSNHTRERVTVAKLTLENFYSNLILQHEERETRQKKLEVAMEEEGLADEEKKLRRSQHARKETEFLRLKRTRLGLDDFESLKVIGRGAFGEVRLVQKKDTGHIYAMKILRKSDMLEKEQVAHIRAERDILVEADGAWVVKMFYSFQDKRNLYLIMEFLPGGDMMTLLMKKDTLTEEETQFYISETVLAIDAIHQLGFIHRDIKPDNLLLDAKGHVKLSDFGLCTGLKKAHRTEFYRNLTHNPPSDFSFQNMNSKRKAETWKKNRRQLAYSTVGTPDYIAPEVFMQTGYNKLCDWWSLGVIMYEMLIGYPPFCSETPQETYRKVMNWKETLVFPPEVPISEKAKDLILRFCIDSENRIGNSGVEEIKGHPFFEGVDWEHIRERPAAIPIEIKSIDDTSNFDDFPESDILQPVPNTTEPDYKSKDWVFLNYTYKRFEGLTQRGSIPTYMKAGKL
# UniProt Q8IVJ1, sequence (Q8IVJ1 whole entry, looked up): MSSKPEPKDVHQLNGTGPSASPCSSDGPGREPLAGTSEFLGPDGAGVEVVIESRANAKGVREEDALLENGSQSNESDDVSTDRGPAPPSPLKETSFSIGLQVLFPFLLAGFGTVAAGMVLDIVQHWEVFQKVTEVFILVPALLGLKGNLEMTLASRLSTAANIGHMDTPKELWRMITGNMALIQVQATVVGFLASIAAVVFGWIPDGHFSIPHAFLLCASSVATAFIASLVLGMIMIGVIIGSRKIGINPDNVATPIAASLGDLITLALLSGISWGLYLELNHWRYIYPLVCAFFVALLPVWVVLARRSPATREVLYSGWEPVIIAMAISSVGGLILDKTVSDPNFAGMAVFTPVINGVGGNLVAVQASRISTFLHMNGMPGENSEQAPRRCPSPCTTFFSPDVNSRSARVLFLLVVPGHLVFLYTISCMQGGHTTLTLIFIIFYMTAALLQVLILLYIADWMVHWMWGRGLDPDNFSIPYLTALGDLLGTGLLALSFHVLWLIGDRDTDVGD
# UniProt P49675, sequence (P49675 whole entry, looked up): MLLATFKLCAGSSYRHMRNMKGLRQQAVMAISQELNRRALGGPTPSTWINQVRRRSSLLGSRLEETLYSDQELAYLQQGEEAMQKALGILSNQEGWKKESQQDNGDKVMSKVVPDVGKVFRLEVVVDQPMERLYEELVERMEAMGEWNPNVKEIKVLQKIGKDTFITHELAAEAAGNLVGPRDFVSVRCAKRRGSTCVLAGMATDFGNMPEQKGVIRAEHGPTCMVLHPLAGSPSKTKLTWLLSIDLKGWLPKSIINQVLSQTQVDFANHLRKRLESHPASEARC
# UniProt Q9P289, sequence (Q9P289 whole entry, looked up): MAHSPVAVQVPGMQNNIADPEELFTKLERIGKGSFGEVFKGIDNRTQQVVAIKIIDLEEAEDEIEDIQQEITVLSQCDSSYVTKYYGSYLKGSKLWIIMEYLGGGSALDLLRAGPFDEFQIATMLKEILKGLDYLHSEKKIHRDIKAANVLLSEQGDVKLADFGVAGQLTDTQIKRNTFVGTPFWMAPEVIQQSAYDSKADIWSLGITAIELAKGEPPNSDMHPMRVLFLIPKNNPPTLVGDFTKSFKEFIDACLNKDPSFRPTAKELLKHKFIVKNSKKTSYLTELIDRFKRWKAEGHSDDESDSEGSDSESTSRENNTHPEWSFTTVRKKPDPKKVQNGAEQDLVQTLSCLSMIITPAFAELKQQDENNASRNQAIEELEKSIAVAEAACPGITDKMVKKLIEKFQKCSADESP
# UniProt Q15544, sequence (Q15544 whole entry, looked up): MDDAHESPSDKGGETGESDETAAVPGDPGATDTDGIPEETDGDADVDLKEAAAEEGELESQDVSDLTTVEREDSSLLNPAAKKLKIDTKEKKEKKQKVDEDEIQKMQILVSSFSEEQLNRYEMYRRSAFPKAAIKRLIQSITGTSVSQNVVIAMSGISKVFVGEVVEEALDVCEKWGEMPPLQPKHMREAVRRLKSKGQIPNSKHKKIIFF
# UniProt Q96H72, sequence (Q96H72 whole entry, looked up): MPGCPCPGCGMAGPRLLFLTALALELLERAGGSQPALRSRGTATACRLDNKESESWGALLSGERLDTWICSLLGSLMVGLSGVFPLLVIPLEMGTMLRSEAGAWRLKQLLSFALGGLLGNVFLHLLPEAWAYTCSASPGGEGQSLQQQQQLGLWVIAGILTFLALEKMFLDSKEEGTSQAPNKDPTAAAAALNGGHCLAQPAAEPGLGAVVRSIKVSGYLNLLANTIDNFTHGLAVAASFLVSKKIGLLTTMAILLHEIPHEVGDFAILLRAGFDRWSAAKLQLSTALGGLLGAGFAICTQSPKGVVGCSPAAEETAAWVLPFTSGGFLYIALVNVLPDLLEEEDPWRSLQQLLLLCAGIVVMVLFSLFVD
# UniProt B2RUZ4, sequence (B2RUZ4 whole entry, looked up): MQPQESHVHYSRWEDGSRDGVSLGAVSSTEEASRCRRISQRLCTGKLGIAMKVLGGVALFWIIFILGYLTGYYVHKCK
Target,log2 fold change (erlotinib),log2 fold change [1],log2 fold change [2],log2 fold change (IRAK-1-4 Inhibitor I),log2 fold change (ralimetinib),log2 fold change [3],log2 fold change [4],log2 fold change [5],log2 fold change [6],log2 fold change [7],log2 fold change [8],log2 fold change [9],log2 fold change [10],log2 fold change [11],log2 fold change [12],log2 fold change [13],log2 fold change [14],log2 fold change (ibrutinib),log2 fold change [15],log2 fold change [16]
STK17B (UniProt O94768),-0.041,-0.341,-0.022,-0.065,0.104,-0.004,0.162,0.054,-0.102,0.147,0.07,–,–,–,–,–,–,–,–,–
SPA17 (UniProt Q15506),–,–,-0.018,0,0.006,-0.098,–,–,0.051,-0.053,0.026,-0.047,0.01,-0.033,-0.106,-0.076,-0.029,0.056,0.028,-0.058
TAOK2 isoform 2 (UniProt Q9UL54),–,–,–,–,–,–,–,0.034,–,–,–,–,–,–,–,–,–,–,–,–
SLC41A1 (UniProt Q8IVJ1),0.176,-0.042,0.018,-0.008,-0.003,0.112,-0.037,-0.023,–,-0.081,0.09,–,–,–,–,0.024,-0.014,–,0.007,0.041
TAF11 (UniProt Q15544),–,–,-0.04,0.051,0.027,0.008,–,0.015,0.115,0.052,0.072,0.174,-0.144,–,0.124,-0.242,0.071,–,-0.013,-0.114
SLC12A6 isoform 2 (UniProt Q9UHW9),0.013,0,-0.019,0.089,-0.01,0.017,-0.018,–,0.027,0.063,-0.006,–,–,–,–,-0.139,-0.049,–,0.016,0.122
STK17A (UniProt Q9UEE5),–,–,–,–,–,–,–,0.213,–,–,–,–,–,–,–,–,–,–,–,–
STK26 isoform 3 (UniProt Q9P289),–,–,–,–,–,–,–,–,-0.157,-0.146,–,–,–,–,–,0.272,-0.045,–,–,–
SLC39A13 (UniProt Q96H72),0.344,0.063,-0.252,-0.025,0.004,-0.137,-0.003,–,–,–,0.25,–,–,–,–,–,–,–,–,–
SLCO4A1 (UniProt Q96BD0),–,–,–,–,–,–,–,0.115,–,–,–,–,–,0.08,–,–,–,0.081,–,–
SMC4 (UniProt C9JJ64),–,–,–,–,–,–,–,–,–,–,–,–,–,-0.013,–,–,–,-0.146,–,–
STAR (UniProt P49675),0.207,-0.192,0.042,-0.031,-0.139,0.02,0.073,-0.027,-0.052,-0.049,-0.039,0.01,-0.029,–,-0.058,-0.125,-0.035,–,–,–
SNIP1 (UniProt Q8TAD8),–,–,–,–,–,–,–,-0.062,–,–,–,–,–,–,–,–,–,–,–,–
SIX5 (UniProt Q8N196),-0.062,-0.05,-0.034,-0.141,-0.023,-0.046,-0.042,-0.061,0.011,0.017,0.13,–,–,-0.046,–,–,–,-0.021,0.009,0.021
STK38L (UniProt Q9Y2H1),-0.001,-0.163,0.113,0.011,-0.069,0.021,-0.019,-0.024,-0.019,0,0.056,–,–,–,–,-0.027,0.11,–,–,–
TAF1B (UniProt Q53T94),–,–,0.024,-0.061,0.043,-0.112,–,0.419,-0.101,0.032,0.006,-0.283,-0.123,-0.001,0.013,0.345,0.123,-0.156,0.095,0.138
SIN3B (UniProt O75182),–,–,–,–,–,–,–,0.19,–,1.04,–,-0.167,-0.018,–,0.046,-0.071,0.132,–,–,–
TARDBP (UniProt K7EN94),–,–,–,–,–,–,–,–,–,–,–,0.293,-0.12,–,-0.12,0.001,-0.19,–,–,–
SLC35A3 isoform 2 (UniProt Q9Y2D2),-0.036,0.077,-0.166,0.164,-0.027,0.234,-0.027,-0.133,–,0.111,-0.025,0.057,0.001,–,-0.006,-0.036,-0.002,–,-0.034,0.051
SZT2 (UniProt Q5T011),0.043,-0.089,-0.013,0.014,0.14,-0.07,-0.135,0.076,0.126,–,-0.134,–,–,0.134,–,-0.004,0.016,-0.225,-0.102,0.105
STAU1 isoform 3 (UniProt O95793),-0.006,-0.016,–,–,–,–,0.028,0.012,–,-0.064,–,–,–,-0.103,–,–,–,-0.094,–,–
SMARCA4 isoform 4 (UniProt P51532),0.052,0.178,0.127,-0.101,0.051,-0.022,-0.337,0.093,-0.018,-0.107,0.192,–,–,–,–,0.112,-0.076,–,0.044,0.041
SMIM1 (UniProt B2RUZ4),0.172,-0.145,0.063,-0.214,0.054,0.036,0.081,-0.132,–,-0.042,-0.021,–,–,-0.114,–,0.086,-0.016,0.018,0.005,0.058
SPAG1 (UniProt Q07617),–,–,-0.034,0.042,-0.017,-0.17,–,–,–,0.15,0.079,-0.045,-0.089,1.01 (active),-0.063,–,–,0.034,0.282,-0.198
SRC isoform 2 (UniProt P12931),-0.073,0.028,-0.063,0.034,-0.035,0.075,0.052,–,0.07,–,0.042,–,–,0.102,–,-0.018,-0.069,–,-0.061,0
SNAP23 isoform 2 (UniProt O00161),0.042,0.27,-0.071,0.057,-0.071,0.095,-0.029,0.306,–,–,0.027,-0.019,-0.006,–,-0.117,0.104,-0.08,–,-0.045,0.028
SNRPD2 (UniProt K7EJB5),-0.076,-0.036,-0.12,-0.03,0.142,-0.075,0.014,0.052,-0.022,-0.011,0.069,0,-0.106,–,0.055,0.088,0.037,–,-0.004,-0.01
